In all, about 5,500 compounds went through this assay and about 2,000 (36%) were called active. Roughly 18% stayed inconclusive and do not appear here. Cut-off read from the data, not from the text of the source: active = normalized growth mostly below about 0.91 (no sharp cut-off); inconclusive = no clear call, values can overlap the other calls; inactive = mostly above about 0.92. The list shows a part of the results.
Test: chemical genetic growth profiling, strain panel (AID 1159580);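 note: tested at 20 µM; growth read once vehicle control cultures reached saturation at 30 °C; 1 = growth at the plate median or of vehicle wells; lower values mean less growth of the strain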
Settings: S. cerevisiae deletion strains, growth OD
[1] = locus YDL101C, strain DUN1, hits give low values
[2] = locus YHR030C, strain SLT2, hits give low values

Measured: normalized growth

COc1nc(N)nc(SC)n1
inactive: locus YAL013W, strain DEP1, hits give low values 0.995 | locus YBR229C, strain ROT2, hits give low values 1 | locus YCL061C, strain MRC1, hits give low values 0.988 | [1] 1 | locus YDR150W, strain NUM1, hits give low values 1 | locus YEL061C, strain CIN8, hits give low values 0.989 | locus YGR078C, strain PAC10, hits give low values 1.02 | locus YGR229C, strain SMI1, hits give low values 0.985 | [2] 1.05 | locus YHR087W, strain rtc3, hits give low values 0.992 | locus YJR043C, strain POL32, hits give low values 0.987 | locus YJR075W, strain HOC1, hits give low values 0.987 | locus YKL190W, strain CNB1, hits give low values 0.974 | locus YLR039C, strain RIC1, hits give low values 0.97 | locus YLR058C, strain SHM2 (second series), hits give low values 0.989 | locus YLR085C, strain ARP6, hits give low values 0.984 | locus YLR262C, strain YPT6, hits give low values 0.974 | locus YML094W, strain GIM5, hits give low values 1.12 | locus YMR219W, strain ESC1, hits give low values 0.993 | locus YMR263W, strain SAP30, hits give low values 0.984 | locus YNL128W, strain TEP1, hits give low values 0.979 | locus YNL153C, strain GIM3, hits give low values 1 | locus YNL298W, strain CLA4 (second series), hits give low values 0.98 | locus YNL322C, strain KRE1, hits give low values 1 | locus YNR030W, strain Alg12, hits give low values 1.02 | locus YOL006C, strain TOP1, hits give low values 0.978 | locus YPL055C, strain LGE1, hits give low values 1.01 | locus YPL241C, strain CIN2, hits give low values 1.14 | locus YPR135W, strain CTF4, hits give low values 1.03

COc1cc(C(=O)Oc2c(Cl)cc(Cl)cc2C=Nc2cccc([N+](=O)[O-])c2)cc(OC)c1OC
active: locus YDL214C, strain PRR2, hits give low values 0.607 | locus YDR477W, strain SNF1, hits give low values 0.626 | locus YER123W, strain YCK3, hits give low values 0.415 | locus YER133W, strain GLC7, hits give low values 0.59 | locus YFR019W, strain FAB1, hits give low values 0.706 | locus YGR040W, strain KSS1, hits give low values 0.648 | locus YGR052W, strain FMP48, hits give low values 0.561 | locus YGR092W, strain DBF2, hits give low values 0.336 | [2] 0.387 | locus YHR079C, strain IRE1, hits give low values 0.438 | locus YHR082C, strain KSP1, hits give low values 0.569 | locus YHR205W, strain SCH9, hits give low values 0.473 | locus YJL095W, strain BCK1, hits give low values 0.473 | locus YJL157C, strain FAR1, hits give low values 0.629 | locus YJR066W, strain TOR1, hits give low values 0.427 | locus YKL048C, strain ELM1, hits give low values 0.776 | locus YKL067W, strain YNK1, hits give low values 0.613 | locus YKL101W, strain HSL1, hits give low values 0.678 | locus YLR113W, strain HOG1, hits give low values 0.577 | locus YLR133W, strain CKI1, hits give low values 0.621 | locus YLR403W, strain SFP1, hits give low values 0.51 | locus YML070W, strain DAK1, hits give low values 0.642 | locus YMR205C, strain PFK2 (second series), hits give low values 0.646 | locus YNL020C, strain ARK1, hits give low values 0.597 | locus YNL183C, strain NPR1, hits give low values 0.54 | locus YNL307C, strain MCK1 (second series), hits give low values 0.566 | locus YOL136C, strain PFK27, hits give low values 0.597 | locus YOR061W, strain CKA2, hits give low values 0.576 | locus YOR119C, strain RIO1, hits give low values 0.642 | locus YOR231W, strain MKK1, hits give low values 0.494 | locus YPL031C, strain PHO85, hits give low values 0.6 | locus YPL153C, strain RAD53, hits give low values 0.619 | locus YPL204W, strain HRR25, hits give low values 0.58 | locus YPL256C, strain CLN2, hits give low values 0.481
inactive: locus YAR019C, strain CDC15, hits give low values 0.959 | locus YBL105C, strain PKC1, hits give low values 0.971 | locus YBR135W, strain CKS1, hits give low values 0.973 | locus YBR136W, strain MEC1, hits give low values 0.977 | locus YBR160W, strain CDC28, hits give low values 0.98 | locus YDL017W, strain CDC7, hits give low values 0.982 | locus YDL028C, strain MPS1, hits give low values 0.962 | [1] 0.985 | locus YDL108W, strain KIN28, hits give low values 0.971 | locus YDL132W, strain cdc53, hits give low values 0.962 | locus YDR052C, strain DBF4, hits give low values 0.987 | locus YDR054C, strain cdc34, hits give low values 0.956 | locus YDR226W, strain ADK1, hits give low values 0.964 | locus YFL009W, strain cdc4, hits give low values 0.958 | locus YFL029C, strain CAK1, hits give low values 0.98 | locus YFR003C, strain YPI1, hits give low values 0.976 | locus YFR028C, strain CDC14, hits give low values 0.965 | locus YIL147C, strain SLN1, hits give low values 0.973 | locus YJL128C, strain PBS2, hits give low values 0.921 | locus YJR016C, strain ILV3, hits give low values 0.988 | locus YJR066W, strain TOR1 (second series), hits give low values 0.801 | locus YKL193C, strain SDS22, hits give low values 0.979 | locus YKL203C, strain TOR2, hits give low values 0.738 | locus YMR001C, strain CDC5, hits give low values 0.981 | locus YMR277W, strain FCP1, hits give low values 0.972 | locus YNL006W, strain LST8, hits give low values 0.995 | locus YNL161W, strain CBK1, hits give low values 0.982 | locus YNL207W, strain RIO2, hits give low values 0.966 | locus YNL222W, strain SSU72, hits give low values 0.98 | locus YOL078W, strain AVO1, hits give low values 0.978 | locus YOR329C, strain SCD5, hits give low values 0.985 | locus YPL209C, strain IPL1, hits give low values 0.978 | locus YPR025C, strain CCL1, hits give low values 0.973 | locus YPR106W, strain ISR1, hits give low values 0.959 | locus YPR111W, strain DBF20, hits give low values 0.928 | strain NNK1, hits give low values 0.963 | strain TSCII, hits give low values 0.982
